From PubChem BioAssay (NCATS) come the findings set out here.

Inconclusive results are not listed. The source made the active and inactive calls. Calls come from the whole dose curve; as a rule, active = well fitted curve in the direction sought with a large enough effect; inconclusive = small, poorly fitted or top-dose-only effect, or another doubt; inactive = no such curve, though single readings can be large; an effect the other way counts as inactive or inconclusive.

A short description of assay [1]: Quantitative High-Throughput drug screen in 47 multiple myeloma cell lines against the NCATS MIPE library collection: KMM1_JCRB cell viability assay (AID 1918960). Note: nearly all actives have a fitted effect of over 30% in size. In outline:
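Cell viability inhibition in this qHTS is measured via ATP content (CellTiter-Glo) after 48 h drug exposure at 37 °C. Wells hold 500 cells; DMSO-treated wells define 100% and medium-only wells 0%.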

Assay [2] in a line: Quantitative High-Throughput drug screen in 47 multiple myeloma cell lines against the NCATS MIPE library collection: Karpas417_ECACC cell viability assay (AID 1918961). The note with it: Karpas417 myeloma viability, CellTiter-Glo ATP luminescence, 48 h; viability (% of DMSO): at 45.8 µM (top of the series) unless noted. In outline:
(§1)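 Luminescent ATP measurement with CellTiter-Glo gives viability, scaled between DMSO-only wells (100%) and media-only wells (0%). Cells, 500 per well, faced library compounds for 48 hours at 37C.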
On the technique in general: Cellular ATP, detected with luciferase, serves as a proxy for viable cell number.

A short description of assay [3]: Quantitative High-Throughput drug screen in 47 multiple myeloma cell lines against the NCATS MIPE library collection: KHM11_PLB cell viability assay (AID 1918962). Note: nearly all actives have a fitted effect of over 35% in size. In outline: (§2)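 qHTS of the MIPE 4.0 collection: 500 myeloma cells/well, 48 h drug exposure at 37C in 5% CO2, then CellTiter-Glo for 5 min at room temperature before luminescence reading.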
A short description of assay [4]: Quantitative High-Throughput drug screen in 47 multiple myeloma cell lines against the NCATS MIPE library collection: JIM3_ECACC cell viability assay (AID 1918963; note: nearly all actives have a fitted effect of over 35% in size). In outline: as §2
A short description of assay [5]: Quantitative High-Throughput drug screen in 47 multiple myeloma cell lines against the NCATS MIPE library collection: INA6_PLB cell viability assay (AID 1918965; note: nearly all actives have a fitted effect of over 55% in size). In outline: as §1
Assay [6] can be described thus: Quantitative High-Throughput drug screen in 47 multiple myeloma cell lines against the NCATS MIPE library collection: JJN3_DSMZ cell viability assay (AID 1918966; note: nearly all actives have a fitted effect of over 50% in size). In outline: (§3)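 Primary qHTS used for cherry-picking: cells at 500/well, library compounds for 48 h (37C, 5% CO2), luminescent ATP assay.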
Assay [7] can be described thus: Quantitative High-Throughput drug screen in 47 multiple myeloma cell lines against the NCATS MIPE library collection: Karpas25_ECACC cell viability assay (AID 1918968; note: nearly all actives have a fitted effect of over 35% in size). In outline:
as §3

Assay [8] can be described thus: Quantitative High-Throughput drug screen in 47 multiple myeloma cell lines against the NCATS MIPE library collection: H1112_PLB cell viability assay (AID 1918967; note: nearly all actives have a fitted effect of over 30% in size). In outline: as §3
The nature of assay [9]: Quantitative High-Throughput drug screen in 47 multiple myeloma cell lines against the NCATS MIPE library collection: JIM1_ECACC cell viability assay (AID 1918964). In outline:
as §3

Assay [10] in a line: Quantitative High-Throughput drug screen in 47 multiple myeloma cell lines against the NCATS MIPE library collection: KMS27_JCRB cell viability assay (AID 1918970). Note: nearly all actives have a fitted effect of over 30% in size. In outline:
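Luminescent ATP read-out (CellTiter-Glo, 5 min at room temperature) after 48 h compound exposure of 500 KMS27_JCRB cells per well; DMSO wells define full viability and media-only wells zero.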
Potency is the fitted concentration of half-maximal effect.

For `CS(=O)(=O)c1cccc(CNc2nc(Nc3ccc4c(c3)CCC(=O)N4)ncc2C(F)(F)F)c1`, the Potency in assay [1] was 4.18 µM (active); in [2] it was 2.64 µM (active); in assay [3], 14.8 µM (active); in assay [4], 18.7 µM (active); in assay [5] it was 11.8 µM (active); in [6], 16.6 µM (active). The Potency in assay [7] is 18.7 µM (active).
Take `COc1cc2nccc(Oc3ccc(NC(=O)NC4CC4)c(Cl)c3)c2cc1C(N)=O`: the Potency is 3.72 µM (active) in assay [1], 13.2 µM (active) in [4], 1.48 µM (active) in assay [6] and 2.96 µM (active) in [8]. Also, the Potency result in assay [2] was “inactive”.
On to `CCn1cc(C(=O)O)c(=O)c2cc(F)c(N3CCNC(C)C3)c(F)c21` (centres undefined), for which the Potency entry in assay [1], in assay [3], in [4], in assay [9], in [5] and in assay [8] was “inactive” in each case. The Potency entry in assay [7] is “inactive”.
As to `CC[C@@H](C)[C@H](NC(=O)[C@H](CC1CCCCC1)NC(=O)c1ccno1)C(=O)N1CCC2(CCc3ccccc32)CC1`, the Potency entry in assay [1], in [3], in assay [5] and in [10] was “inactive” each time. In addition, in [2], the viability (% of DMSO) is 124% (active).
Regarding `Cc1cc(-c2ccc(CC(=O)Nc3ccc(-c4cccnc4)cc3)cc2)ccn1`, the Potency in assay [1] is 14.8 µM (active); in [2], 16.6 µM (active); in assay [4], 18.7 µM (active); in assay [9] it was 20.9 µM (active); in assay [5], 13.2 µM (active); in [8], 18.7 µM (active). For the same compound, the Potency in assay [7] is 18.7 µM (active).
Take `Cc1ccc(NC(=O)c2cccc(C(C)(C)C#N)c2)cc1Nc1ccc2ncn(C)c(=O)c2c1`: the Potency in [1] was 2.35 µM (active); in assay [2] it was 0.187 µM (active); in assay [3] it was 0.166 µM (active); in [4], 11.8 µM (active); in assay [5] it was 14.8 µM (active); in assay [6], 18.7 µM (active). The Potency in [7] is 13.2 µM (active).
Regarding `CCOc1cc(N2CCC(O)CC2)ccc1Nc1ncc2c(n1)N(C)c1ccccc1C(=O)N2C`, the Potency in [1] was 1.18 µM (active); in [3], 0.935 µM (active); in assay [4] it was 8.33 µM (active); in assay [5] it was 2.64 µM (active); in assay [7], 9.35 µM (active); in assay [10], 0.187 µM (active).
